Only a selection was taken, and hits are over-represented in it overall.
Cycloheximide cs: Cycloheximide Counterscreen for Small Molecule Inhibitors of Shiga Toxin. hit rate 12% among 300,000. max response, %. cell reporter, cycloheximide protein synthesis inhibition counterscreen; in the data active = max response mostly above about 13%, no sharp cut-off; inactive = mostly below about 14%; note: read at 38.3 µM for the half of the compounds with a filed dose; 0% is about no effect
TbPYK inhibitor: qHTS of Trypanosoma Brucei Inhibitors. hit rate 0.12% among 410,000. pyruvate kinase (Trypanosoma brucei), Q57TT1. AID 624173, 2012. Potency, µM (highest dose often 76.8 µM), inactives show at the highest dose activity, negative = inhibition, hits mostly inhibitors. TbPYK enzyme, Kinase-Glo Plus ATP luminescence, 45 min; active = well fitted curve in the direction sought with a large enough effect; inconclusive = small, poorly fitted or top-dose-only effect, or another doubt; inactive = no such curve, though single readings can be large; an effect the other way counts as inactive or inconclusive; note: potency is the fitted concentration of half-maximal effect; % is set by controls: 0 for no effect and ±100 for the full control effect; nearly all actives have a fitted effect of over 50% in size
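Activity of T. brucei pyruvate kinase was followed by Kinase-Glo Plus luminescence after the enzyme reacted 45 min at room temperature with 130 uM ADP (final) and substrate. Test compounds were added before ADP at multiple concentrations.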
NS1 function inh: qHTS Assay for Inhibitors of Influenza NS1 Protein Function; Potency, µM (doses to about 46.1 µM), for inactives: top-dose activity, positive = more growth; hit rate 0.4% among 270,000; AID 2326, 2010; note: potency is the fitted concentration of half-maximal effect; actives are rising curves; nearly all actives have a fitted effect of over 50% in size
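A cell-based growth assay was used: compounds that relieve NS1-induced slow growth of budding yeast raise OD600. Assay medium was yeast nitrogen base with ammonium sulphate and -URA supplement, pH 6.0, with 2% galactose.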
LmPK inhibitor: qHTS Assay for Inhibitors of Leishmania Mexicana Pyruvate Kinase (LmPK); hit rate 0.37% among 290,000; AID 1721, 2009; purified LmPK, Kinase-Glo ATP luminescence, 1 h; Potency, µM (doses to about 57.5 µM), without a hit: top-dose activity change, negative = inhibition, most hits filed as inhibitors; Q27686; active = well fitted curve in the direction sought with a large enough effect; inconclusive = small, poorly fitted or top-dose-only effect, or another doubt; inactive = no such curve, though single readings can be large; an effect the other way counts as inactive or inconclusive; note: potency is the fitted concentration of half-maximal effect; % is set by controls: 0 for no effect and ±100 for the full control effect
Target sequence (Q27686 whole entry, looked up): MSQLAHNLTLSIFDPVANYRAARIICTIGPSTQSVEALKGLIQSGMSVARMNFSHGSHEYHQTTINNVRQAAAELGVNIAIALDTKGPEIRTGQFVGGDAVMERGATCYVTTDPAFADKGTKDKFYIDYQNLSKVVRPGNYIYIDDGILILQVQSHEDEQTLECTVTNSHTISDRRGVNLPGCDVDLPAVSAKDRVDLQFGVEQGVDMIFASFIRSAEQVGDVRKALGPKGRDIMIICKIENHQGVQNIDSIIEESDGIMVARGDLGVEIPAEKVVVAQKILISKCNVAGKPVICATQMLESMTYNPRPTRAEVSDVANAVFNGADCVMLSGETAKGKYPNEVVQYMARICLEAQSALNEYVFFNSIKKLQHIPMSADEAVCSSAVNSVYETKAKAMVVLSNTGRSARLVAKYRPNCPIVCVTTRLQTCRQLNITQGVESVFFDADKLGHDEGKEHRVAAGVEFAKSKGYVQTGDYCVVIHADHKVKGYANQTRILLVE
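0.1 nM LmPK, 0.5 mM PEP, 0.1 mM ADP; 50 mM imidazole pH 7.2, 7 mM MgCl2, 50 mM KCl; 1 h RT. Kinase-Glo luminescence readout, normalized to no-enzyme (full inhibition) and uninhibited wells.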
SARS PLpro yeast: qHTS of Yeast-based Assay for SARS-CoV PLP | Potency, µM (titrated, usually from 32.9 µM), for the others: at the highest dose activity, positive = growth rescue, hits mostly activators | hit rate 0.19% among 330,000 | S. cerevisiae expressing SARS-CoV PLpro, growth rescue; note: potency is the fitted concentration of half-maximal effect; 0% is about no effect; nearly all actives have a fitted effect of over 55% in size
Shiga toxin inh: A qHTS for Small Molecule Inhibitors of Shiga Toxin; Vero cells, Shiga toxin protein synthesis inhibition reporter; inhibition, % at 38.7 µM; hit rate 9.2% among 290,000; in the data active = inhibition mostly above about 28%, no sharp cut-off; inactive = mostly below about 43%; note: 0% is about no effect
An asterisk follows results filed as active; ? = inconclusive; . = no result given; + = active, no number; [ ] = dose if it differs, or a comment. Unless noted, calls come from the whole dose curve.

SMILES	Cycloheximide cs	TbPYK inhibitor	NS1 function inh	LmPK inhibitor	SARS PLpro yeast	Shiga toxin inh
CCS(=O)(=O)N1Cc2ccccc2CC1C(=O)Nc1nc2ccccc2s1 (stereo not drawn)	42.6*	-2.4%	19.7%	-3.5%	3.2%	+
C/C(=N\Nc1cc(Cl)nc(C)n1)c1ccc(Cl)c(Cl)c1	-3.2	1.7%	13.0%	10.1%	6.1%	-1.1
O=C(CSc1nnc(-c2c[nH]c3ccccc23)o1)c1ccc(-c2ccccc2)cc1	6.9	5.4%	?	-2.3%	?	3.3
COc1ccc(-c2nc3cc(NC(=O)Cc4ccc(OC)c(OC)c4)ccc3o2)cc1	24.7*	-0.6%	25.5%	5.9%	2.7%	34.1*
COc1ccc(C2CC(C)(c3ccc(OC)cc3OC)Nc3ccccc3N2)c(OC)c1 (stereo not drawn)	30.3*	3.7%	-5.5%	?	-2.5%	63.3*
S=C(Nc1ccccc1)Nc1ccc(Br)cc1	14.9*	-0.8%	-54.2%	5.7%	-5.0%	30.8
O=C(C[n+]1cc(-c2ccc(Cl)cc2)n2c1CCCCC2)c1ccccc1	25.5*	-0.6%	-1.7%	2.8%	-0.6%	52.3*
O=c1c2cc(N3CCOCC3)ccc2[nH]c(=S)n1Cc1ccccn1	17.0*	-12.7%	?	11.2%	9.8%	+
O=C(COC(=O)c1ccc(Br)o1)NCC1CCCCC1	.	-1.7%	.	.	-7.2%	.
COc1ccc(CN(C(=O)Cn2nnc(-c3ccc(C)o3)n2)C(C(=O)NCC2CCCO2)c2ccco2)cc1 (stereo not drawn)	16.7*	-2.1%	-2.7%	2.5%	-2.1%	0.5
CO[C@H]1[C@@H](OC(N)=O)[C@H](O)[C@@H](Oc2ccc3c(O)c(NC(=O)c4ccc(O)c(CC=C(C)C)c4)c(=O)oc3c2C)OC1(C)C	.	-5.0%[33.2 µM]	.	.	.	.
S=c1[nH]c(-c2ccccc2)cn1-c1ccccc1	15.8	?	-7.5%	?	2.9%	21.1
CCc1ccc(NC(=S)NCc2ccccc2)cc1	34.3*	3.6%	.	1.5%	3.2%	142.0*
CN(C)c1cccc(NC(=O)CCc2ccccc2)c1	18.0*	-9.2%	11.8%	-0.6%	-4.7%	67.7*
Cc1[nH]c(N=Nc2ccccc2)nc1N=Nc1ccccc1	13.8	-13.8%	-55.9%	-6.4%	-6.6%	70.8*
Cc1ccc(Nc2cccccc2=O)cc1	15.6*	-26.8%	-43.8%	-7.5%	1.6%	23.3
O=S(=O)(c1ccc(Cl)cc1)c1nnn2c1nc(N1CCCCC1)c1sccc12	.	3.0%	.	.	.	.
CCOc1ncccc1C(=O)OCc1ccc(C(=O)OC)o1	5.3	-4.4%	-55.3%	-1.0%	5.0%	-9.4
C/C(=C\c1ccccc1)C(=O)Nc1nccs1	48.9*	-0.4%	.	-6.8%	-1.0%	152.0*
COc1ccc(O)c(/C=N/N2CCCCC2)c1	53.7*	-9.3%	0.1%	?	2.7%	83.0*
COc1ccc(C(=O)ON=C2CCN(c3ccc([N+](=O)[O-])cc3)CC2)cc1	-2.3	7.0%	-198.8%	-0.3%	-25.1%	-20.0
O=C1/C(=C/c2ccc([N+](=O)[O-])cc2)Oc2cc(O)ccc21	40.0*	4.3%	-43.1%	-6.9%	-6.3%	67.0*
CN(C)C1=NCCN1CC1CCCC1	.	-1.5%	.	.	-1.2%	.
Cc1ccnc(NC(=O)Cc2ccc([N+](=O)[O-])cc2)c1	18.8*	21.7%	1.2%	1.5%	0.8%	57.9
CC(C)Cc1nc2oc3c(NCc4cccnc4)ncnc3c2c2c1CCC2	-2.4	.	2.7%	0.1%	-4.7%	-18.6
SMILES	Cycloheximide cs	TbPYK inhibitor	NS1 function inh	LmPK inhibitor	SARS PLpro yeast	Shiga toxin inh
Cc1nnc(SCC(=O)Nc2sccc2C#N)s1	14.0	-6.2%	-0.8%	-7.1%	1.5%	-15.7
O=C(N/N=C/c1ccc2c(c1)OCO2)c1cccc2ccccc12	-0.6	1.9%	3.8%	0.4%	-0.7%	18.6
O=C(Nc1cnn(Cc2ccc(F)cc2)c1)c1cnccn1	17.0*	2.4%	-1.2%	-2.9%	2.4%	13.2
CCOc1ccc(N=NC2C(=O)N(C(N)=S)N=C2C)cc1 (stereo not drawn)	28.0*	1.2%	-26.4%	-1.7%	-1.7%	.
Cc1cc(OCc2cccc(Cl)c2)c(C)cc1CN1CCOCC1	23.8*	-5.9%	-55.5%	4.1%	-2.8%	25.0
O=C(CSc1ccc(Cl)cc1)N/N=C/c1ccc([N+](=O)[O-])o1	14.0*	-6.8%	-50.9%	11.4%	3.5%	18.7
O=C(CN1CCN(C(=O)C2CC2)CC1)Nc1cc(C(F)(F)F)cc(C(F)(F)F)c1	.	2.6%	.	.	4.8%	.
C[C@@H]1C(=O)O[C@H]2C[C@@]34[C@H]5C[C@@H](C(C)(C)C)[C@]36[C@H](OC(=O)[C@H]6O)O[C@]4(C(=O)O5)[C@]21O	-4.2	.	.	.	.	-8.6
COc1cccc(OCc2cc(C(=O)N3CCN(C)C(c4ccccc4)C3)no2)c1 (stereo not drawn)	32.0*	-0.4%	-39.2%	-1.5%	-9.4%	77.2*
O=C(CSc1ncccc1-c1nc2ccccc2[nH]1)NC1CC1	10.2	0.5%	2.6%	-5.6%	6.2%	15.3
COCc1nc(-c2ccc(-c3ccc(C)cc3)nc2OC)no1	33.0*	-2.8%	-17.7%	5.6%	-0.2%	115.9*
CCOc1ccccc1NC(=O)Cn1c(=O)n(Cc2ccc(C(=O)NCCCOC)cc2)c(=O)c2ccccc21	.	-24.0%	.	.	.	.
c1ccc(CCc2nc3ccccc3[nH]2)cc1	40.8*	-15.2%	-3.2%	-24.1%	0.5%	78.2*
CC(C)c1nnc(NC(=O)COc2ccccc2[N+](=O)[O-])s1	19.6*	-1.5%	0.3%	0.5%	0.2%	96.4*
O=C(Nc1ccccn1)Nc1cccs1	36.3*	0.0%	-68.7%	-11.4%	4.7%	38.0*
O=C(CCN1C(=O)c2ccccc2C1=O)Nc1ccc(-c2cn3ccsc3n2)cc1	32.8*	-10.2%	-18.7%	0.8%	-12.3%	52.4*
CC(C)(C)c1ccc(-c2nc3cc(N)ccc3o2)cc1	50.9*	-4.0%	-0.7%	0.2%	-13.1%	94.4*
COc1ccc(C(=O)Nc2ccccc2C(=O)O)cc1NC(=O)C(c1ccccc1)c1ccccc1	-2.5	1.2%	21.5%	-1.0%	-1.5%	-4.9
Cc1cc(C)c2oc(-c3ccc(C)c(NC(=S)NC(=O)c4cccs4)c3)nc2c1	17.5*	3.6%	12.4%	-0.3%	-1.2%	38.8*
Cc1ccc(NC(=O)CN2C(=O)c3ccccc3Sc3ncccc32)c(C)c1	.	-4.4%	.	.	.	.
O=C(N/N=C/c1ccccn1)c1ccco1	46.5*	7.1%	-15.3%	0.6%	-3.7%	70.7*
COc1ccc(CN(C(=O)c2cc3ccccc3oc2=O)C2CCS(=O)(=O)C2)cc1OC (stereo not drawn)	45.1*	-1.3%	-4.1%	-4.4%	-1.9%	98.5*

Source: PubChem
